Among the test systems are NCI-H23 lung; NCI-H226 lung; NCI-H322M lung; HOP-62 NSCLC; NCI-H460 lung; HOP-92 NSCLC; NCI-H522 lung; A549/ATCC NSCLC; 786-0 renal; COLO 205 colon; DU-145 prostate; K-562 leukemia; MALME-3M melanoma; MDA-MB-231 breast; RXF 393 renal; SF-268 CNS; SF-295 CNS; SF-539 CNS; UACC-257 melanoma; M14 melanoma.
Holding throughout (assay): NCI-60 one-dose screen, 48 h (100 = growth as untreated, 0 = no growth, -100 = all killed)
Common to all, as to details: 10 µM unless noted

The panel holds about 83,000 compounds, 20% with a hit somewhere; the sample as a whole holds those more often.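 Each cell line was grown in a 96-well plate and treated with one concentration of compound for 48 hours. Values below 10 were considered active.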 A number with no mark means an inactive call. Calls of active or inactive are those of the source.

As to `CCOC(=O)Nc1nc2ccc(SCC(C)C)cc2s1`, the growth with NCI-H23 lung is 40.9%; with NCI-H226 lung it was 46.6%; in the assay with NCI-H322M lung, 36.7%; with HOP-62 NSCLC, 22.6%; with NCI-H460 lung, 19.3%; in the assay on HOP-92 NSCLC it was 33.6%. For the same molecule, the growth is 4.9% (active) in the assay with NCI-H522 lung; 28.5% in the assay with A549/ATCC NSCLC; 27.8% in the assay on 786-0 renal; -14.9% (active) in the assay with COLO 205 colon; 42.2% in the assay with DU-145 prostate; 18% in the assay on K-562 leukemia. The growth is 32.4% with MALME-3M melanoma; 40.6% in the assay with MDA-MB-231 breast; -3.43% (active) with RXF 393 renal; 45.2% in the assay with SF-268 CNS; 26.1% in the assay on SF-295 CNS; 12.3% in the assay on SF-539 CNS. Further, the growth in the assay with UACC-257 melanoma is 55%; in the assay on M14 melanoma, 25.8%.

`C=C1C(=O)O[C@H]2[C@H]1CC/C(CNC(=O)c1cc3ccccc3[nH]1)=C\CC[C@@]1(C)O[C@@H]21`: the growth is -42.3% (active) in the assay on NCI-H23 lung; -42.9% (active) in the assay with NCI-H226 lung; 63.8% with NCI-H322M lung; 9.39% (active) with HOP-62 NSCLC; -19.7% (active) with NCI-H460 lung; -51.1% (active) with HOP-92 NSCLC. Besides, the growth in the assay on NCI-H522 lung was -75.4% (active); in the assay with A549/ATCC NSCLC it was 9.2% (active); with 786-0 renal, -67.3% (active); with COLO 205 colon, -83.3% (active); in the assay on DU-145 prostate, -87.7% (active); in the assay with K-562 leukemia it was -20.6% (active). Also, the growth with MALME-3M melanoma was -28.9% (active); in the assay with MDA-MB-231 breast, -46.6% (active); in the assay with RXF 393 renal it was -76% (active); in the assay with SF-268 CNS, -27.3% (active); in the assay with SF-295 CNS, 42.3%; with SF-539 CNS, -77.1% (active). The results for the growth in the assay on UACC-257 melanoma and with M14 melanoma were -49.2% (active) and -57.1% (active), respectively.

Regarding `CC1CN=C(c2cccc(-c3ccc(-c4ccccc4)o3)c2)N1` (stereo not given), the growth in the assay with NCI-H23 lung is 27.6%; with NCI-H226 lung it was 30%; in the assay on NCI-H322M lung, 4.39% (active); with HOP-62 NSCLC it was 39.9%; in the assay on NCI-H460 lung, -25.5% (active); in the assay on HOP-92 NSCLC, -13.1% (active). For the same molecule, the growth was -64.5% (active) in the assay on NCI-H522 lung; 12.2% with A549/ATCC NSCLC; -43.6% (active) in the assay with 786-0 renal; -82.6% (active) with COLO 205 colon; 37.4% in the assay on DU-145 prostate; -38.2% (active) with K-562 leukemia. In addition, the growth in the assay on MALME-3M melanoma is -85.2% (active); in the assay on MDA-MB-231 breast it was -51.5% (active); with RXF 393 renal, -67.8% (active); with SF-268 CNS, 3.07% (active); with SF-295 CNS it was -49.1% (active); in the assay with SF-539 CNS, -72.2% (active). Further, the growth in the assay with UACC-257 melanoma was -58.5% (active); in the assay on M14 melanoma it was -67.2% (active).

Take `N#C/C(=C\c1ccc(Cl)cc1Cl)C(=O)Nc1ncc(Cc2ccc(Cl)c(Cl)c2)s1`: the growth was 91.8% with NCI-H23 lung; 93.4% in the assay on NCI-H226 lung; 76.4% with NCI-H322M lung; 82.9% in the assay with HOP-62 NSCLC; 101% in the assay with NCI-H460 lung; 70.7% in the assay on HOP-92 NSCLC. Further, the growth was 79.1% in the assay on NCI-H522 lung; 89.3% in the assay on A549/ATCC NSCLC; 93.2% with 786-0 renal; 112% with COLO 205 colon; 99.3% with DU-145 prostate; 25.5% in the assay with K-562 leukemia. Also, the growth was 93% in the assay with MALME-3M melanoma; 97.1% in the assay with MDA-MB-231 breast; 113% in the assay with RXF 393 renal; 84% in the assay on SF-268 CNS; 89.9% in the assay with SF-295 CNS; 85.6% in the assay on SF-539 CNS. In addition, the results for the growth with UACC-257 melanoma and in the assay with M14 melanoma were 93.2% and 53.8%, respectively.

For `CC12CCC(/C(=C/NNc3ccc([N+](=O)[O-])cc3[N+](=O)[O-])C1=O)C2(C)C` (stereo not given), the growth is 78.1% with NCI-H23 lung; 87.1% in the assay with NCI-H226 lung; 83.6% with NCI-H322M lung; 100% in the assay with HOP-62 NSCLC; 45.1% in the assay with NCI-H460 lung; 79.7% with HOP-92 NSCLC. The growth in the assay on NCI-H522 lung is 36.2%; in the assay on A549/ATCC NSCLC it was 77.9%; in the assay with 786-0 renal, 96.4%; in the assay on COLO 205 colon, 91.4%; in the assay on DU-145 prostate it was 4.67% (active); in the assay with K-562 leukemia, 77.9%. Also, the growth is 128% in the assay with MALME-3M melanoma; 66.1% in the assay on MDA-MB-231 breast; 64.6% in the assay on RXF 393 renal; 77.8% in the assay with SF-268 CNS; 85.2% in the assay with SF-295 CNS; 102% with SF-539 CNS. Further, the growth was 64.4% in the assay on UACC-257 melanoma and 65.5% in the assay with M14 melanoma.

For the molecule `COc1cccc(/C=C/C(=O)c2cc3c(N)c(C(=O)Nc4ccccc4C)sc3nc2C)c1`, the growth in the assay with NCI-H23 lung is 70.4%; in the assay with NCI-H226 lung, 69.2%; with NCI-H322M lung, 80.5%; in the assay on HOP-62 NSCLC, 67.7%; in the assay with NCI-H460 lung it was 32.2%; in the assay on HOP-92 NSCLC, 74.1%. Moreover, the growth was -7.9% (active) with NCI-H522 lung; 62.9% in the assay on A549/ATCC NSCLC; 9.79% (active) with 786-0 renal; 92.2% in the assay on COLO 205 colon; 8.15% (active) in the assay with DU-145 prostate; 12.9% with K-562 leukemia. Also, the growth with MALME-3M melanoma was 78.6%; in the assay on MDA-MB-231 breast it was 52.8%; in the assay on RXF 393 renal, -10.2% (active); with SF-268 CNS it was 28.9%; in the assay on SF-295 CNS it was 74%; in the assay on SF-539 CNS it was 50.9%. In addition, the growth in the assay on UACC-257 melanoma is 83.2%; with M14 melanoma it was 47.5%.

Consider `O=C(NCc1ccc2c(c1)OCO2)NCC1CCCC(CNC(=O)NCc2ccc3c(c2)OCO3)C1` (stereo not given), for which the growth is 99.7% in the assay with NCI-H23 lung; 100% in the assay on NCI-H226 lung; 108% in the assay on NCI-H322M lung; 102% in the assay on HOP-62 NSCLC; 101% in the assay with NCI-H460 lung; 103% with HOP-92 NSCLC. The growth in the assay with NCI-H522 lung is 89.4%; in the assay on A549/ATCC NSCLC, 96.9%; in the assay on 786-0 renal, 97.6%; in the assay on COLO 205 colon, 119%; in the assay on DU-145 prostate, 108%; in the assay on K-562 leukemia it was 95.3%. Besides, the growth in the assay with MALME-3M melanoma was 108%; with MDA-MB-231 breast, 96.4%; in the assay on RXF 393 renal, 106%; in the assay with SF-268 CNS it was 97.7%; in the assay on SF-295 CNS, 101%; in the assay on SF-539 CNS it was 103%. Moreover, the results for the growth with UACC-257 melanoma and in the assay on M14 melanoma were 104% and 109%, respectively.

`CCN(CC)c1ccc(N2C(=O)/C(=C/c3cccs3)SC2=S)cc1`: the growth in the assay with NCI-H23 lung was 94.8%; with NCI-H226 lung it was 93.7%; in the assay on NCI-H322M lung, 91.7%; in the assay with HOP-62 NSCLC, 106%; in the assay on NCI-H460 lung, 97.8%; in the assay with HOP-92 NSCLC, 6.63% (active). Besides, the growth in the assay on NCI-H522 lung was 82.9%; in the assay with A549/ATCC NSCLC, 92%; with 786-0 renal, 95.6%; in the assay with COLO 205 colon, 101%; with DU-145 prostate, 100%; with K-562 leukemia it was 94%. For the same molecule, the growth in the assay with MALME-3M melanoma is 84.2%; in the assay with MDA-MB-231 breast, 91.3%; with RXF 393 renal, 98.3%; in the assay on SF-268 CNS it was 92.1%; in the assay on SF-295 CNS, 99.6%; in the assay with SF-539 CNS, 94.3%. Moreover, the growth in the assay on UACC-257 melanoma is 80.6%; with M14 melanoma, 95.4%.
